# High-throughput results (PubChem)
# Most compounds without a hit are left out; they make up all but 21% or so of the library.
# TDP1 cell noCPT: qHTS for Inhibitors of human tyrosyl-DNA phosphodiesterase 1 (TDP1): qHTS in cells in absence of CPT; DT40 Tdp1-/- hTDP1 cells, no CPT, ATP luminescence, 48 h; hit rate 15% among 420,000; AID 686978, 2013; Potency, µM (highest dose often 46.2 µM), for inactives: top-dose activity change, negative = growth inhibition, actives largely listed as inhibitors; also: potency is read from the fitted curve at half-maximal effect; % is scaled to controls: 0 for no effect and ±100 for the full control effect; nearly all actives have a fitted effect of over 55% in size
#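 Stably hTDP1-transfected Tdp1-null chicken DT40 cells were treated with library compounds minus camptothecin and grown for at least 48 hr at 37 °C, after which cellular ATP was quantified by luminescence.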
# ClpP mod: qHTS Assay for Activators of ClpP; purified B. subtilis ClpP, FRET peptide cleavage, 20 min; ATP-dependent Clp protease proteolytic subunit (Bacillus subtilis (strain 168)), P80244; hit rate 1.9% among 340,000; Potency, µM (series often up to 57.5 µM), for the others: at the top dose activity change, negative = active; active = well fitted falling curve with a large enough effect; inconclusive = small, poorly fitted or top-dose-only effect; inactive = no such curve, though single readings can be large or run the other way; also: potency is read from the fitted curve at half-maximal effect; the source files actives as falling curves though it sought activators and does not explain the sign; nearly all actives have a fitted effect of over 65% in size
# Target sequence (P80244 whole entry, looked up): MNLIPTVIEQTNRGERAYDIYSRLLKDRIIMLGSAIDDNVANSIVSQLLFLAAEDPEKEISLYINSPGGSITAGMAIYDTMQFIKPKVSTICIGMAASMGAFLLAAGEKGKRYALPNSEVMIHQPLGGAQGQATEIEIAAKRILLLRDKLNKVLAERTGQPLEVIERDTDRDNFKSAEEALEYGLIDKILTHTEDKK
#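 Purified B. subtilis ClpP, 10 microg/mL final in Tris/HCl pH8 with KCl, BSA, glycerol and Tween-20, cleaved an Abz/nitrotyrosine-quenched decapeptide. Fluorescence (ex 320, em 430) was read at 0 and 20 min at room temperature. Delta was normalized to 5.8 microM ADEP and DMSO/no-enzyme controls.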
# IL1B secr inh: qHTS for Inhibitors of Inflammasome Signaling: IL-1-beta AlphaLISA Primary Screen. THP-1 LPS/ATP IL-1B secretion, AlphaLISA, 16 h; hits give low values. activity change, % at 57.5 µM. hit rate 4.7% among 360,000; in the data active = activity change below about -50%; inconclusive = mostly about -30% to -49%; also: % is scaled to controls: 0 for no effect and ±100 for the full control effect
#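 Secreted IL-1B measured by AlphaLISA bead assay after 16 h compound exposure of THP-1 cells; compounds (final up to 57.5 uM) added 1 h before LPS (250 ng/mL) and ATP (1.25 mM) stimulation; lower signal means less secretion.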
# DRD3 agonist: qHTS of D3 Dopamine Receptor Agonist: qHTS | D(3) dopamine receptor (Homo sapiens), P35462 | max activation, % | hit rate 0.58% among 410,000 | D3R DiscoveRx beta-arrestin cells, luminescence, 90 min | AID 652048, 2013; in the data active = max activation above about 30%; also: 0% is about no effect
# Target sequence (P35462 whole entry, looked up): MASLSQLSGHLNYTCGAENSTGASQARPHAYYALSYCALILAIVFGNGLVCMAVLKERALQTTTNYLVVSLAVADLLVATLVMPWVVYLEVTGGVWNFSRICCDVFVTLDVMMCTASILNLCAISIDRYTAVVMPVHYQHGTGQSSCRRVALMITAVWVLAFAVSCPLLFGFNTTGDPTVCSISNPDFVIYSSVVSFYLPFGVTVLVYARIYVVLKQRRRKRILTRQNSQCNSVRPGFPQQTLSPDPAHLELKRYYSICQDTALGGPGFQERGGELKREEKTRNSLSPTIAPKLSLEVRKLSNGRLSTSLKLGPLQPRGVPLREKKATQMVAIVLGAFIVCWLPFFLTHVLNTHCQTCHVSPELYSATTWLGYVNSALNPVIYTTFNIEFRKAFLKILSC
#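 Cells at 1500/well, incubated overnight, then treated with pinned compounds (dopamine as control) for 90 min at 37 degrees C. DiscoveRx reagent added for 30 - 60 minutes at room temperature; luminescence read.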
# DRD3 antagonist: qHTS of D3 Dopamine Receptor Antagonist: qHTS; D(3) dopamine receptor (Homo sapiens), P35462; D3R cells, DiscoveRx beta-arrestin luminescence, antagonist mode; hits give low values; max response, negative = inhibition, %; hit rate 2.5% among 360,000; in the data active = max response below about -50%; inconclusive = no clear call, values can overlap the other calls; also: % is scaled to controls: 0 for no effect and ±100 for the full control effect
#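 Cells expressing the human receptor were seeded at 1500 cells/well, incubated overnight at 37 degrees C in 5% CO2, then exposed to library compounds with dopamine controls for 90 minutes at 37 degrees C before luminescent detection.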
# DT40 TDP1 CPT: qHTS for Inhibitors of human tyrosyl-DNA phosphodiesterase 1 (TDP1): qHTS in cells in presence of CPT; chicken DT40 Tdp1-/-;hTDP1 cells + 20 nM CPT, ATP luminescence, 48 h; Potency, µM (doses to about 46.2 µM), for the others: at the top dose activity change, negative = growth inhibition, hits mostly inhibitors; hit rate 12% among 420,000; also: potency is read from the fitted curve at half-maximal effect; % is scaled to controls: 0 for no effect and ±100 for the full control effect; nearly all actives have a fitted effect of over 55% in size
#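 Chicken DT40 Tdp1-/- cells stably complemented with human TDP1 were seeded at 400 cells/well in medium containing 20 nM camptothecin, exposed to pin-transferred compounds, and grown at 37 °C for at least 48 hr. Viability was read as ATP luminescence.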
# An asterisk follows results filed as active; i = inactive; ? = inconclusive; / = no result given. Unless noted, calls follow the shape of the dose curve; as a rule, active = well fitted inhibition curve with a large enough effect; inconclusive = small, poorly fitted or top-dose-only effect; inactive = flat fitted curve, though single readings scatter.
SMILES,TDP1 cell noCPT,ClpP mod,IL1B secr inh,DRD3 agonist,DRD3 antagonist,DT40 TDP1 CPT
O=C(Nc1cn(-c2ccccc2)nc1-c1ccc(Cl)cc1)c1ccccc1,?,?,3.9,1.0,13.5,?
O=C1Nc2ccc(Br)cc2/C1=C/C1CC=CCC1 (configuration not stated),?,1.3%,-98.8*,0.7,-14.9,18.4µM*
O=c1[nH]c(-c2ccc(Cl)cc2)nc(=S)[nH]1,-4.6%,0.8%,13.5,1.8,-4.4,8.5%
Cc1cccc(N2CCN(C(=O)C3CCN(S(=O)(=O)Cc4ccccc4)CC3)CC2)c1C,9.2µM*,0.2%,/,-5.6,/,7.31µM*
O=C(COC(=O)Cn1ccc(=O)[nH]c1=O)Nc1ccc(F)cc1,-8.3%,0.1%,10.0,5.0,9.9,-22.0%
COc1cc(/C=N\NS(=O)(=O)c2ccccc2)cc(OC)c1OC,-16.0%,-1.4%,18.6,0.7,16.7,-4.0%
CCc1cccc(C)c1NC(=O)CCn1nc(C)c2c(C)n(-c3ccccc3)nc2c1=O,-24.9%,-10.9%,/,-13.6,/,-20.6%
COc1cc(OC)c(NC(=O)C(=O)CC(=O)c2ccc(C)cc2C)cc1Cl,2.59µM*,/,-5.7,-9.2,?,4.61µM*
COc1ccc(CCNC(=O)c2ccc3c(c2)N(Cc2c(F)cccc2Cl)C(=O)CS3)cc1OC,9.2µM*,-3.0%,/,6.2,/,8.2µM*
CCN1C(=O)/C(=c2\o/c(=C3\C=Cc4ccccc4N3CC)c(=O)n2CC)SC1=S,-28.4%,0.2%,-9.4,2.2,-4.7,-25.1%
O=C(NNC(=S)NC1CCCCC1)c1ccc2c(c1)OCO2,18.4µM*,18.6%,21.1,-19.6,0.3,?
Cc1ccc(-c2nc3ccccc3nc2NN)cc1,-11.5%,?,20.1,-8.1,8.7,-27.8%
COc1ccc(CS(=O)(=O)/C(Cl)=C(/Cl)C(=O)Nc2ccc(OC)nc2)cc1,0.581µM*,5.1%,-120.4*,-17.0,-50.8*,0.581µM*
CC(C)Oc1ccc(CNC(=O)Cn2nc(N3CCN(c4ccccc4)CC3)ccc2=O)cc1,?,2.0%,/,10.7,/,?
CCCCNCc1cc(Br)c(OCC(=O)NCc2ccccc2)c(OC)c1,?,/,-25.6,-13.2,-9.1,-19.0%
O=C(COc1ccc(Cl)cc1[N+](=O)[O-])N/N=C/c1cccs1,29.1µM*,-0.2%,-19.7,-4.1,-8.0,-18.7%
Cc1cc(C)c(C(=O)Cn2nc(C)c([N+](=O)[O-])c2C)cc1C,?,0.5%,-12.2,-12.7,-15.5,-27.3%
COc1cc(-c2noc(C)c2/C=C/c2ccc(OC(C)=O)cc2)cc(OC)c1OC,0.82µM*,-7.6%,67.4,-1.6,-12.9,0.731µM*
O=C(Nc1ccc(S(=O)(=O)N2CCCC2)cc1)C1CC(=O)N(c2ccccc2)C1 (configuration not stated),12.5%,/,3.1,-1.2,7.4,-4.9%
CCc1ccc(-n2c(N3CCN(c4cccc(C)c4C)CC3)nc3ccccc3c2=O)cc1,?,?,/,5.8,/,?
O=c1c(-c2cccc(F)c2)nc2cncnc2n1Cc1ccc(F)cc1,-2.2%,/,/,/,/,14.3%
O=C(O)/C=C1\CCCc2ccccc2[C@H]1O,-5.6%,/,/,/,/,-11.4%
NC(=O)c1ccsc1NC(=O)COC(=O)Cc1ccc(F)cc1,?,-6.1%,24.6,3.9,20.3,-14.1%
O=C(NCCO)C(=O)Nc1cc2c3c(c1)CC(=O)N3CCC2,?,-5.0%,4.4,1.4,?,-3.9%
O=C(NCCc1ccc(Cl)cc1)c1ccc2c(c1)N(Cc1ccccc1)C(=O)CS2,18.4µM*,-1.7%,/,8.8,/,16.4µM*
SMILES,TDP1 cell noCPT,ClpP mod,IL1B secr inh,DRD3 agonist,DRD3 antagonist,DT40 TDP1 CPT
CC(C)(C)C(=O)Nc1cc(-c2cccc(Br)c2)nn1-c1ccccc1,20.6µM*,-0.8%,/,-2.2,/,?
O=C(COc1ccc(Cl)cc1)NCc1n[nH]c(=O)c2ccccc12,-11.6%,-1.9%,-2.3,2.6,-4.3,-17.3%
Cc1ccccc1-c1cncnc1N1CCNCC1,-7.2%,/,/,/,/,5.7%
Cc1cc(NC(=O)C(C)SCC(=O)Nc2ccc(Br)cc2Br)no1 (configuration not stated),13µM*,-1.4%,-5.3,-1.2,3.3,?
O=c1c(-c2ccc(Oc3ccccc3)cc2)[n+]([O-])c2ccccc2n1OCc1ccccn1,?,0.4%,44.0,1.0,5.5,-24.3%
CCOc1ccc(-n2c(COc3ccc(C)cc3)nnc2SCC(N)=O)cc1,-13.6%,-3.3%,-6.9,0.1,8.3,-14.1%
Nc1nc(-c2cccs2)c(NC(=O)c2ccccc2)s1,18.4µM*,1.2%,-95.5*,-17.5,-9.6,16.4µM*
CCCCOc1ccccc1NC(=O)c1ccco1,?,12.6µM*,-9.3,8.8,4.1,?
COc1ccc(N2CCN(C(CNC(=O)C(=O)NCCc3c[nH]c4ccccc34)c3ccco3)CC2)cc1 (configuration not stated),?,0.2%,-51.7*,14.3,23.0,-16.2%
O=C(CN(c1ccc(Br)cc1)S(=O)(=O)c1ccc(Cl)c([N+](=O)[O-])c1)NCCc1ccccc1,?,25.1µM*,-13.2,-7.4,-26.7,-15.3%
CCCCC(=O)Nc1ccc(C(=O)NCCc2ccccc2)cc1,-28.3%,-2.4%,-1.7,-17.1,-62.3*,9.5%
Cc1cc(C(=O)Nc2ccccc2Cl)n(-c2ccccc2)n1,-7.6%,-0.3%,21.7,-2.4,-5.4,?
CC(Oc1ccccc1)C(=O)N1CCN=C1SCc1ccccc1 (configuration not stated),-3.2%,-0.1%,?,-11.3,?,-13.3%
COc1ccc(CN(CCC(c2ccccc2)C2CCOC(C)(C)C2)C(C)=O)cc1 (configuration not stated),18.4µM*,-0.5%,?,-17.3,2.1,?
Cc1ccc(-c2cnc(C(O)c3ccc(C)cc3)[nH]2)cc1 (configuration not stated),-30.0%,-2.4%,16.6,-3.3,9.8,-11.0%
COC(=O)c1[nH]c2ccc(Br)cc2c1NC(=O)CN1CCN(C2CCCCC2)CC1,20.6µM*,-23.8%,-99.6*,0.1,?,25.9µM*
OCCC1CN(Cc2cccn2-c2ccccn2)CCN1C1CCCC1 (configuration not stated),-5.7%,/,-13.2,-10.7,-5.6,31.4%
COc1cccc(NC(=O)CSC2=C(C#N)C(c3ccco3)C3=C(CCCC3=O)N2)c1 (configuration not stated),-12.7%,-6.9%,?,-7.9,-13.2,3.5%
